Records with an inconclusive call do not appear. Active and inactive are the calls of the source. The call rests on the fitted dose curve.
test: qHTS for Inhibitors of Cell Surface uPA Generation: Wild-type Protective Antigen (WT-PrAg) Counterscreen for Cherry-picked Compounds; settings: cells, WT protective antigen toxicity counterscreen; series mostly up to 115 µM; activity (protection): at the top concentration; further: 0% is about no effect

Compound	activity (protection)
O=C(Cc1ccc(Cl)cc1)c1c[nH]c(C(=O)NCCCn2ccnc2)c1	1.41% (inactive)
O=C(CSc1ccc(Cl)cc1)N1CCCC1	-1.93% (inactive)
COc1cc(CN2CCN(c3ncccn3)CC2)cc(OC)c1	-0.252% (inactive)
CC(/C=C/C1(O)C(C)CC(O)CC1(C)C)OC1OC(CO)C(O)C(O)C1O (stereo not given)	1.61% (inactive)
CCCOC(=O)CSC1=C(C#N)C(c2ccccc2Cl)CC(=O)N1 (stereo not given)	-1.5% (inactive)
Cc1cccc(C(=O)NCC(=O)OCC(=O)NC2CCCCCCC2)c1	0.954% (inactive)
COc1ccc(C(=O)NC(C)c2cnn(-c3ccccn3)c2C)o1 (stereo not given)	-0.938% (inactive)
O=C(CCCC(=O)N1CCN(c2ccccc2F)CC1)c1ccccc1	0.0653% (inactive)
COc1ccc(NC(=O)c2nn(C)c3c2CS(=O)(=O)c2ccccc2-3)cc1	-0.433% (inactive)
COc1ccccc1NC(=O)Cn1nnc(-c2ccccc2NC(=O)c2cc3ccccc3oc2=O)n1	-0.855% (inactive)
FC(F)(F)Oc1ccc(NC2=NCCCS2)cc1	-0.406% (inactive)
CC(C)(C)S(=O)(=O)N1C[C@H]2CC/C=C\C/C(c3ccccc3)=C\2[C@@H]1CCO	-0.255% (inactive)
Cc1ccc(C)c(NC(=O)CCN2CCN(c3ccccc3F)CC2)c1	0.501% (inactive)
O=C(O)c1ccc(-c2ccc(/C=C3\NC(=O)N(Cc4ccc(Cl)cc4)C3=O)o2)cc1	0.0956% (inactive)
Cc1cc(=O)n2nc(N3CCCC(C(=O)NCc4ccc(Cl)cc4)C3)sc2n1 (stereo not given)	-0.851% (inactive)
C/C=C(/C(=C/C)c1ccc(O)cc1)c1ccc(O)cc1	-2.13% (inactive)
C=C(C)C(=O)O[C@H]1C/C(C)=C\C(=O)/C=C(\C)[C@H](O)[C@@H]2OC(=O)C(=C)[C@@H]21	8.03% (inactive)
COc1ccc(NC(=O)/C(N=Nc2cc(S(=O)(=O)Nc3ccc(OC)cc3)ccc2OC)=C(\C)O)cc1	-1.2% (inactive)
Cc1ccc(-c2cc(C(=O)NCC3CCCO3)no2)cc1 (stereo not given)	-2.27% (inactive)
CC1(C)C([N+](=O)[O-])C(c2ccc(F)cc2)NC(c2ccc(F)cc2)C1[N+](=O)[O-] (stereo not given)	6.17% (inactive)

Compound	activity (protection)
Cc1nn(C)c(C)c1S(=O)(=O)N1CCC(C(=O)NC2CCCCCC2)CC1	-0.489% (inactive)
C=CCn1c(C)cc(C(=O)COC(=O)/C=C/c2cccc(OC)c2)c1C	-1.08% (inactive)
Cc1cc2[nH]c(=O)c(=O)[nH]c2cc1S(=O)(=O)NC1CCC(C)CC1 (stereo not given)	-0.438% (inactive)
O=C(COc1cccc2ccccc12)NNC(=O)c1cnccn1	-1.17% (inactive)
O=C(CNS(=O)(=O)c1ccc(F)cc1)Nc1ccccc1	-0.098% (inactive)
Cc1nc(SCc2nc3ccccc3[nH]2)c2oc3cc([N+](=O)[O-])ccc3c2n1	-2.07% (inactive)
COc1ccc(Cc2nnc(NC(=O)Nc3ccc(F)cc3)s2)cc1	6.85% (inactive)
COc1ccc2c(c1)c1nnc(SCC(=O)Nc3ccccc3F)nc1n2C	-0.789% (inactive)
CCOC(=O)Oc1c(OC)cc(C(=O)O[C@@H]2C[C@@H]3CN4CCc5c([nH]c6cc(OC)ccc56)[C@H]4C[C@@H]3[C@H](C(=O)OC)[C@H]2OC)cc1OC	-0.0981% (inactive)
Cc1ccc2cccc(OCCCOc3ccccc3CO)c2n1	1.21% (inactive)
O=C1NCCN1C(=O)N(c1ccccc1)c1ccccc1	-0.281% (inactive)
O=C(Nc1ccc(Cl)cn1)C1CCCN(c2ncnc3c2nc2n3CCCCC2)C1 (stereo not given)	-2.43% (inactive)
O=C(C[n+]1ccccc1)Nc1ccccc1C(F)(F)F	0.0894% (inactive)
C/C(=N\NC(=S)NC(C)C)c1ccc(Cl)s1	-1.3% (inactive)
CCC(=O)N1CCC(NC(=O)Nc2ccc(OC(F)(F)F)cc2)CC1	-0.144% (inactive)
C=CCn1c(SCc2ccc(C(=O)NCCO)cc2)nc2ccccc2c1=O	-1.45% (inactive)
C/C=C/C(=O)Nc1cccc(C2=NOC3(C2)C[C@@H](C(N)=O)N(C(=O)c2cc([N+](=O)[O-])cc([N+](=O)[O-])c2C)C3)c1 (stereo not given in full)	-1.15% (inactive)
Cc1cc(N)n(Cc2ccc(Cl)cc2)n1	-0.742% (inactive)
NS(=O)(=O)c1ccc(CCNC(=O)c2ccc(Cl)s2)cc1	0.393% (inactive)
Cc1cc(C)c(NC(=O)Cn2nnc(C(=O)NCc3ccc4c(c3)OCO4)c2N)c(C)c1	3.21% (inactive)
